Experimental data reported in PubChem BioAssay AID1159580 (chemical genetic matrix, 2015).
Among all 5,500 compounds or so, about 2,000 (36%) were called active. Inconclusive results (about 18%) are left out. No stated cut-off is given here; in the data, active means normalized growth mostly below about 0.91 (no sharp cut-off); inconclusive means no clear call, values can overlap the other calls; inactive means mostly above about 0.92. Some of the results follow.

Assay: chemical genetic growth profiling, strain panel (AID 1159580);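 further: tested at 20 µM; growth read once vehicle control cultures reached saturation at 30 °C; 1 = growth at the plate median or of vehicle wells; lower values mean less growth of the strain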
Conditions: growth OD

Measured: normalized growth

Cc1cn([C@H]2C[C@H](N=[N+]=[N-])[C@@H](CO)O2)c(=O)[nH]c1=O
inactive: S. cerevisiae deletion strains, locus YJR066W, strain TOR1, hits give low values 0.932 | S. cerevisiae deletion strains, locus YKL009W, strain mrt4, hits give low values 0.995 | S. cerevisiae deletion strains, locus YKL068W, hits give low values 1.01 | S. cerevisiae deletion strains, locus YKL085W, strain MDH1 (second series), hits give low values 1.01 | S. cerevisiae deletion strains, locus YKL085W, strain MDH1, hits give low values 1.01 | S. cerevisiae deletion strains, locus YKL160W, strain elf1, hits give low values 0.975 | S. cerevisiae deletion strains, locus YKL190W, strain CNB1, hits give low values 1.01 | S. cerevisiae deletion strains, locus YKR001C, strain vps1, hits give low values 1.02 | S. cerevisiae deletion strains, locus YKR026C, strain gcn3, hits give low values 0.988 | S. cerevisiae deletion strains, locus YKR091W, strain srl3, hits give low values 0.999 | S. cerevisiae deletion strains, locus YLL001W, strain dnm1, hits give low values 0.978 | S. cerevisiae deletion strains, locus YLL026W, hits give low values 0.996 | S. cerevisiae deletion strains, locus YLL041C, strain sdh2, hits give low values 0.993 | S. cerevisiae deletion strains, locus YLR027C, strain aat2, hits give low values 0.99 | S. cerevisiae deletion strains, locus YLR039C, strain RIC1, hits give low values 0.989 | S. cerevisiae deletion strains, locus YLR058C, strain SHM2, hits give low values 1.01 | S. cerevisiae deletion strains, locus YLR102C, strain apc9, hits give low values 1.01 | S. cerevisiae deletion strains, locus YLR113W, strain HOG1, hits give low values 0.936 | S. cerevisiae deletion strains, locus YLR221C, strain rsa3, hits give low values 1.02 | S. cerevisiae deletion strains, locus YLR258W, strain gsy2, hits give low values 0.97 | S. cerevisiae deletion strains, locus YLR262C, strain YPT6 (second series), hits give low values 0.998 | S. cerevisiae deletion strains, locus YLR262C, strain YPT6, hits give low values 1.01 | S. cerevisiae deletion strains, locus YLR268W, strain sec22, hits give low values 1 | S. cerevisiae deletion strains, locus YLR320W, strain mms22, hits give low values 0.981 | S. cerevisiae deletion strains, locus YLR330W, strain CHS5, hits give low values 1 | S. cerevisiae deletion strains, locus YLR342W, strain FKS1 (second series), hits give low values 0.991 | S. cerevisiae deletion strains, locus YLR342W, strain FKS1, hits give low values 1.01 | S. cerevisiae deletion strains, locus YLR357W, strain rsc2, hits give low values 0.935 | S. cerevisiae deletion strains, locus YLR370C, strain arc18, hits give low values 0.98 | S. cerevisiae deletion strains, locus YLR371W, strain rom2, hits give low values 1.01 | S. cerevisiae deletion strains, locus YLR384C, strain iki3, hits give low values 1 | S. cerevisiae deletion strains, locus YLR418C, strain cdc73, hits give low values 1.04 | S. cerevisiae deletion strains, locus YML016C, strain PPZ1, hits give low values 1 | S. cerevisiae deletion strains, locus YML032C, strain rad52, hits give low values 1.01 | S. cerevisiae deletion strains, locus YML120C, strain ndi1, hits give low values 1.01 | S. cerevisiae deletion strains, locus YML124C, strain tub3, hits give low values 1.01 | S. cerevisiae deletion strains, locus YMR058W, strain fet3, hits give low values 1.02 | S. cerevisiae deletion strains, locus YMR078C, strain ctf18, hits give low values 1 | S. cerevisiae deletion strains, locus YMR125W, strain sto1, hits give low values 0.999 | S. cerevisiae deletion strains, locus YMR129W, hits give low values 0.99 | S. cerevisiae deletion strains, locus YMR205C, strain PFK2, hits give low values 0.975 | S. cerevisiae deletion strains, locus YMR223W, strain ubp8, hits give low values 1 | S. cerevisiae deletion strains, locus YMR231W, strain pep5, hits give low values 1 | S. cerevisiae deletion strains, locus YMR263W, strain SAP30, hits give low values 1.01 | S. cerevisiae deletion strains, locus YMR307W, strain GAS1, hits give low values 1.02 | S. cerevisiae deletion strains, locus YNL067W, strain RPL9B, hits give low values 1.02 | S. cerevisiae deletion strains, locus YNL071W, strain lat1, hits give low values 1.01 | S. cerevisiae deletion strains, locus YNL153C, strain GIM3, hits give low values 1 | S. cerevisiae deletion strains, locus YNL183C, strain NPR1, hits give low values 0.911 | S. cerevisiae deletion strains, locus YNL209W, strain ssb2, hits give low values 0.994 | S. cerevisiae deletion strains, locus YNL233W, strain BNI4, hits give low values 0.991 | S. cerevisiae deletion strains, locus YNL248C, strain rpa49, hits give low values 0.981 | S. cerevisiae deletion strains, locus YNL250W, strain rad50, hits give low values 1.02 | S. cerevisiae deletion strains, locus YNL271C, strain bni1, hits give low values 1.02 | S. cerevisiae deletion strains, locus YNL298W, strain CLA4, hits give low values 1.02 | S. cerevisiae deletion strains, locus YNL307C, strain MCK1, hits give low values 1.01 | S. cerevisiae deletion strains, locus YNL322C, strain KRE1 (second series), hits give low values 0.972 | S. cerevisiae deletion strains, locus YNL322C, strain KRE1, hits give low values 1 | S. cerevisiae deletion strains, locus YNR049C, strain mso1, hits give low values 0.996 | S. cerevisiae deletion strains, locus YNR052C, strain pop2, hits give low values 1.01 | S. cerevisiae deletion strains, locus YOL006C, strain TOP1, hits give low values 1 | S. cerevisiae deletion strains, locus YOL012C, strain htz1 1.05 | S. cerevisiae deletion strains, locus YOL147C, strain pex11, hits give low values 1.01 | S. cerevisiae deletion strains, locus YOR001W, strain rrp6, hits give low values 1.02 | S. cerevisiae deletion strains, locus YOR061W, strain CKA2, hits give low values 1.01 | S. cerevisiae deletion strains, locus YOR069W, strain VPS5, hits give low values 1.01 | S. cerevisiae deletion strains, locus YOR070C, strain gyp1, hits give low values 0.998 | S. cerevisiae deletion strains, locus YOR080W, strain dia2, hits give low values 0.999 | S. cerevisiae deletion strains, locus YOR083W, strain WHI5, hits give low values 0.946 | S. cerevisiae deletion strains, locus YOR106W, strain vam3, hits give low values 0.999 | S. cerevisiae deletion strains, locus YOR136W, strain idh2, hits give low values 1.02 | S. cerevisiae deletion strains, locus YOR144C, strain elg1, hits give low values 1.01 | S. cerevisiae deletion strains, locus YOR184W, strain ser1, hits give low values 1.01 | S. cerevisiae deletion strains, locus YOR231W, strain MKK1, hits give low values 0.982 | S. cerevisiae deletion strains, locus YOR265W, strain rbl2, hits give low values 1.01 | S. cerevisiae deletion strains, locus YOR270C, strain vph1, hits give low values 1.06 | S. cerevisiae deletion strains, locus YOR290C, strain snf2, hits give low values 0.993 | S. cerevisiae deletion strains, locus YOR316C, strain cot1, hits give low values 1.01 | S. cerevisiae deletion strains, locus YPL051W, strain arl3, hits give low values 0.985 | S. cerevisiae deletion strains, locus YPL055C, strain LGE1, hits give low values 1.03 | S. cerevisiae deletion strains, locus YPL078C, strain atp4, hits give low values 0.99 | S. cerevisiae deletion strains, locus YPL106C, strain sse1, hits give low values 0.94 | S. cerevisiae deletion strains, locus YPL240C, strain hsp82, hits give low values 0.994 | S. cerevisiae deletion strains, locus YPL241C, strain CIN2, hits give low values 1 | S. cerevisiae deletion strains, locus YPL256C, strain CLN2, hits give low values 0.942 | S. cerevisiae deletion strains, locus YPR119W, strain clb2, hits give low values 1.01 | S. cerevisiae deletion strains, locus YPR141C, strain kar3, hits give low values 1.01 | S. cerevisiae deletion strains, locus YPR163C, strain tif3, hits give low values 1.01 | S. cerevisiae deletion strains, locus YPR167C, strain met16, hits give low values 1.01 | S. cerevisiae deletion strains, strain wtn01, hits give low values 1.01 | S. cerevisiae strains, strain wild type, hits give low values 1
